Drawing on PubChem BioAssay (NCATS), this text covers outcome and Potency for 40 compounds.

Results filed as inconclusive are left out. Entries that show only a call come without a potency. The source made the active and inactive calls. Calls come from the whole dose curve; as a rule, active = well fitted inhibition curve with a large enough effect; inconclusive = small, poorly fitted or top-dose-only effect; inactive = flat fitted curve, though single readings scatter.

The subject of the experiment is CRL-7250. Kind of experiment: qHTS assay to identify novel small-molecules to repurpose for Merkel cell carcinoma treatment (AID 1296009). Note: nearly all actives have a fitted effect of over 60% in size. The following applies: MCC and control cell lines, CellTiter-Glo viability, 72 h; series mostly up to 92 µM. The procedure, abridged: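 Dose-response viability screen; 72 hr exposure at 37 degree celsius; CellTiter-Glo added, 10 min room temperature, luminescence read; RLUs scaled between no-cell and DMSO wells.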
Background: qHTS replaces the single test concentration by a dilution series.
In the case of `CC1(C)CC[C@]2(C(=O)O[C@@H]3O[C@H](CO[C@@H]4O[C@H](CO)[C@@H](O)[C@H](O)[C@H]4O)[C@@H](O)[C@H](O[C@@H]4O[C@H](CO)[C@@H](O)[C@H](O)[C@H]4O)[C@H]3O)CC[C@]3(C)C(=CCC4[C@@]5(C)CC[C@H](O[C@@H]6OC[C@@H](O)[C@H](O)[C@H]6O)[C@@](C)(C(=O)O)C5CC[C@]43C)[C@@H]2C1` (stereo not given in full), the outcome was “inactive [at 9.27 µM]”.
As to `CC(C)C1CCC(CO)=CC1/C=C(\CO)C(=O)OCC1(O)CCC(C(C)C)C2C=C(C(=O)O)COC(=O)C21` (stereo not given), the Potency result is “inactive”.
For `COC(=O)C1=CO[C@@H](O[C@@H]2O[C@H](CO)[C@@H](O)[C@H](O)[C@H]2O)[C@@H]2[C@@H](CO)[C@@H](O)C(O)[C@H]12` (stereo not given in full), the Potency entry was “inactive”.
In the case of `CC(C)S(=O)(=O)N[C@H]1CCOC[C@@H]1c1ccc(-c2ccc(C#N)s2)cc1`, the Potency entry was “inactive”.
As to `CC(=O)OCC1(O)CCC2C(COC3OC(CO)C(O)C(O)C3OC(=O)/C=C/c3ccc(O)cc3)=COC(OC(=O)CC(C)C)C21` (stereo not given), the Potency entry was “inactive”.
Same read-out and setting: to `CC(CCO)CCC1C2(C)CCCC(C)(C)C2CC[C@@]1(C)O` (stereo not given in full) belongs “inactive”; to `Cc1cccc(-c2[nH]c(CNc3ccccc3F)nc2-c2ccc3ncnn3c2)n1`, “inactive”; to `COc1cc2c(cc1OC)CN(C(=O)[C@@H](NCc1ccncc1)C(C)(C)C)CC2`, “inactive”.
As for `CC1OC(OC2CCC3(C)C(CCC4(C)C3CC=C3C5CC(C)(C)CCC5(C(=O)OC5OC(CO)C(O)C(O)C5O)CCC34C(=O)O)C2(C)C)C(O)C(O)C1O` (stereo not given), the Potency entry was “inactive”.
Still for that read-out and setting: to `CC(=O)c1cc2c(cc1O)OC(C)(C)C=C2` belongs “inactive”.
Turning to `COc1c2c(c(C)c3c1C(=O)OC3)O[C@@]1(C)C[C@@H](O)[C@]34O[C@](OC)(CC[C@]3(C)[C@H]1C2)OC4(C)C`, the Potency entry was “inactive”.
The same measure, in the same setting: to `c1ccc(C(OC2CCN(CCCc3nn[nH]n3)CC2)c2ccccc2)cc1` belongs “inactive”.
Take `C[C@H](/C=C/[C@@]1(O)[C@H](C)CC(=O)CC1(C)C)O[C@@H]1O[C@H](CO[C@@H]2OC[C@@H](O)[C@H](O)[C@H]2O)[C@@H](O)[C@H](O)[C@H]1O`: the Potency entry was “inactive”.
Same read-out and setting: under `CCOC(=O)CSc1nc2c(sc3ccccc32)c(=O)n1CCCN1CCCC1` stands “inactive”; under `CC(=O)OC/C(=C/C(=O)O)CC[C@@H]1C(C)=CC(=O)[C@@H]2C(C)(C)CCC[C@@]12C`, “inactive”.
For the compound `C=C(C)[C@@H](C)[C@H]1O[C@]23C[C@]4(CO2)C(CCC2[C@@]5(C)CC[C@H](O[C@@H]6OC[C@H](O)[C@H](O[C@@H]7O[C@H](CO)[C@@H](O)[C@H](O)[C@H]7O)[C@H]6O[C@@H]6O[C@@H](CO)[C@H](O)[C@H]6O)C(C)(C)C5CC[C@]24C)C3[C@@](C)(O)[C@@H]1OC(C)=O` (stereo not given in full), the outcome was “inactive [at 9.27 µM]”.
For the compound `CO[C@@H]1CC[C@H](OC[C@]2(COC(=O)c3ccc(C)[nH]3)[C@H](OC(C)=O)CC[C@@]3(C)[C@@H]4CC=C(C)[C@@H](C5=C(O)C(=O)OC5O)[C@]4(C)CC[C@@H]32)O[C@H]1C` (stereo not given in full), the Potency result is “inactive”.
With `NCCCC[C@H](NC(=O)[C@@H]1Cc2ccccc2CN1C(=O)CCC(=O)c1ccccc1)C(=O)NCC(c1ccccc1)c1ccccc1`, the Potency result is “inactive”.
The same measure, in the same setting: under `Clc1ncoc1-c1c[nH]c2ccccc12` stands “inactive”; under `C=C[C@H]1CN2CC[C@H]1C[C@@H]2C(O)c1ccnc2ccc(OC)cc12` (stereo not given in full), “inactive”.
In the case of `OC/C=C/C=C/[C@H]1Cc2cc(O)cc(O)c2O1`, the Potency result was “inactive”.
On to `Cc1cc(O)cc(O[C@@H]2O[C@H](CO)[C@@H](O)[C@H](O)[C@H]2O)c1`, for which the Potency entry is “inactive”.
`C=CC(=O)N1CC(N2CCN(C(=O)CNc3cc(C4CC4)c(Cl)cc3O)CC2)C1`: the Potency result was “inactive”.
With `CO[C@H]1c2cc(C(C)C)c(O)c(O)c2[C@@]23CCCC(C)(C)C2[C@@H]1OC3=O` (stereo not given in full), the Potency result is “inactive”.
Turning to `CC(C)C(C(=O)N(C)C(C)C(N)=O)N(C)C(=O)C1CCCN1C(=O)/C=C/C=C/C(O)C(C)O` (stereo not given), the Potency entry was “inactive”.
For `C[C@@H]1O[C@@H](O[C@H]2[C@H](OC(=O)[C@]34CCC(C)(C)C[C@H]3C3=CCC5[C@@]6(C)C[C@H](O)[C@H](O[C@@H]7O[C@H](CO)[C@@H](O[C@H]8OC[C@](O)(CO)[C@H]8O)[C@H](O)[C@H]7O)[C@@](C)(CO)C6[C@H](O)C[C@@]5(C)[C@]3(C)C[C@H]4O)OC[C@H](O)[C@@H]2O)[C@H](O)[C@H](O)[C@H]1O[C@@H]1OC[C@@H](O)[C@H](O[C@@H]2OC[C@](O)(CO)[C@H]2O)[C@H]1O` (stereo not given in full), the outcome is “inactive [at 9.27 µM]”.
Regarding `CC1=C2C(=O)C=C(CO)[C@@H]2[C@H]2OC(=O)[C@H](C)[C@@H]2[C@@H](O)C1`, the Potency result is “inactive”.
On to `N[C@@H](CCNCc1ccc(Cl)cc1)C(=O)N1CCCCC1`, for which the Potency entry was “inactive”.
Regarding `O=C(O)CCc1cc2ccoc2cc1O[C@@H]1O[C@H](CO)[C@@H](O)[C@H](O)[C@H]1O`, the Potency result was “inactive”.
Still for that read-out and setting: under `Cc1ncc([N+](=O)[O-])n1C[C@H](O)CN1CCOCC1` stands “inactive”; under `COc1ccncc1C(=O)NC(=O)Nc1ccc(-c2ccccc2)c(C(F)(F)F)c1`, “inactive”.
Take `CC1(C=O)CCCC2(C)C1CCC13CC(CO)C(CCC12)C3` (stereo not given): the Potency entry is “inactive”.
With `CC(=O)OC1(C)CC(O)C2(O)C=COC(OC3OC(CO)C(O)C(O)C3O)C12` (stereo not given), the Potency entry is “inactive”.
With `CN1CCc2cc3c(cc2C(=O)Cc2cc4c(cc2C1)OCO4)OCO3`, the Potency entry is “inactive”.
Same read-out and setting: under `NC(Cc1c[nH]c2ccccc12)C(=O)NC(CCC(=O)O)C(=O)O` (stereo not given) stands “inactive”; under `CC(C)/C=C1/NC(=O)C(C(C)C)n2c1nc1c(O)cccc1c2=O` (stereo not given), “inactive”.
For `CN1CCc2cc(Cl)c(O)cc2[C@@H](c2cccc3c2OCC3)C1`, the Potency entry was “inactive”.
Same read-out and setting: under `CO[C@@]12CC3[C@@H]([C@@H](O)[C@@H](OC(C)=O)C4[C@](C)(COC(C)=O)CCC[C@]34C)[C@@H](C)C1=CC(=O)O2` (stereo not given in full) stands “inactive”.
Consider `C/C=C(/C)C(=O)O[C@H]1C[C@]2(C)O[C@@H]2[C@@H](OC(C)=O)[C@@]2(C)CC[C@@](O)(C(C)C)[C@H]12`, for which the Potency result was “inactive”.
Turning to `CC(C)OC(=O)N1CCC(Oc2ncnc3c2cnn3-c2ccc(S(C)(=O)=O)cc2F)CC1`, the Potency entry is “inactive”.
